697 NFkB inh: inhibitors of PMA/ionomycin-induced NF-kB reporter, 697 cells, primary screen, B-cell NF-kB inhibitor project, cell-based, luminescence, uHTS. 697 B-cell NF-kB luciferase reporter, 16 h. inhibition, % at 4 µM. 330,000 compounds, 0.33% hits. AID 435022, 2010; in the data active = inhibition above about 35%
Jurkat NFkB inh: inhibitors of induced NF-kB luciferase reporter, primary screen, TCR NF-kB activation inhibitor project, cell-based, luminescence, uHTS | Jurkat, PMA/ionomycin-induced NF-kB luciferase reporter | inhibition, % at 4 µM | 330,000 compounds, 0.53% hits | AID 435003, 2010; in the data active = inhibition above about 50%
Beta cell apopt: inhibitors of cytokine-induced beta cell apoptosis, primary screen, luminescence | INS-1E cytokine-induced death, ATP luminescence, 48 h; percent of positive-control rescue, neutral wells zero | protection from apoptosis, % (no concentration beside the values) | 300,000 compounds, 0.8% hits | AID 435005, 2010;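 active = Every replicate reaches about 75%, or at least half do and their mean reaches it too, limit read from the data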;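 note: higher means more ATP so stronger rescue from cytokine killing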
Mdm2 MdmX PPI: inhibitors of human Mdm2-MdmX association, primary screen, cell-based, luminescence, split luciferase, SaOS-2, uHTS. Protein Mdm4 (Homo sapiens) + E3 ubiquitin-protein ligase Mdm2 (Homo sapiens), …. SaOS-2 split-luciferase Mdm2/MdmX complementation. inhibition, % at 8 µM. 330,000 compounds, 3% hits;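 active = inhibition of at least 50% at 8 µM in the primary screen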
Target sequence (O15151 whole entry, looked up): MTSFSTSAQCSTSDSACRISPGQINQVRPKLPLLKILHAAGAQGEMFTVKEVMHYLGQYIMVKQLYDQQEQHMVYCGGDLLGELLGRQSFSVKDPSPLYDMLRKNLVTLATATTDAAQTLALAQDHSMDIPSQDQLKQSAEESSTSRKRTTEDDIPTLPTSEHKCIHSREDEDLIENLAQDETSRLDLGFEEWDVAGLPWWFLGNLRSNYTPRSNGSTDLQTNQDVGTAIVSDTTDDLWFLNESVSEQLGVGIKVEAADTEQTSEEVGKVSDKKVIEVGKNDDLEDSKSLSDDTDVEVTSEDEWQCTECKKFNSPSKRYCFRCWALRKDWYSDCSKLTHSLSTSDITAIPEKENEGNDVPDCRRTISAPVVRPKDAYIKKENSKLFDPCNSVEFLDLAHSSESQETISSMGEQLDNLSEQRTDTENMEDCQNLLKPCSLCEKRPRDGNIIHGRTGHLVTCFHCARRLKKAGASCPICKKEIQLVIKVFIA
Target sequence (Q00987 whole entry, looked up): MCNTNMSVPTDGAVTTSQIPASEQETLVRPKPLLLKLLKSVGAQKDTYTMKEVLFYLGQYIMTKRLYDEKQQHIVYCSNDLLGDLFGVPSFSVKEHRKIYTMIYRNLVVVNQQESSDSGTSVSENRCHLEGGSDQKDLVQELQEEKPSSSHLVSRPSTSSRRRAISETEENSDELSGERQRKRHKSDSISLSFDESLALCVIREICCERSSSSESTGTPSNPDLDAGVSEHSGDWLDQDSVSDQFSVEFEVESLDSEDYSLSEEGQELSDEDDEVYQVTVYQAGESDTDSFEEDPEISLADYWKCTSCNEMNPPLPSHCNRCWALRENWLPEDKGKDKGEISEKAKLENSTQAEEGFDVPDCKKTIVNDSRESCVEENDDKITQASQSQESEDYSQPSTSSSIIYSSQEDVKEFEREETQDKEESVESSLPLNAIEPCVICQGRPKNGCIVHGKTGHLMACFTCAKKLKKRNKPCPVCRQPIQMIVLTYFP
CSC inhib: cancer stem cell viability inhibitors, primary screen, luminescence. inhibition, % at 7.5 µM. cancer stem cell-like cells viability. 300,000 compounds, 1.1% hits. AID 2717, 2010; in the data active = inhibition above about 75%; tested in HMLE shEcad cells
Gli-Sufu block: Gli-Sufu pathway antagonists, primary screen, luciferase luminescence, Sufu-KO-LIGHT cells, uHTS; 340,000 compounds, 0.74% hits; Sufu-KO-LIGHT fibroblasts, Gli luciferase reporter luminescence; inhibition, % at 5 µM;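 active = inhibition above about 55%, limit read from the data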
697 NFkB conf: PMA/ionomycin-induced NF-kB reporter inhibitors, 697 retest, confirmation, B-cell NF-kB inhibitor project, cell-based, luminescence, single concentration; 2,000 compounds, 35% hits; AID 449746, 2010; 697 B-cell NF-kB luciferase, 16 h; shares compounds with 697 NFkB inh; inhibition, % at 4 µM; in the data active = inhibition mostly above about 28%, no sharp cut-off; inactive = mostly below about 22%
Mdm2 MdmX conf: Mdm2-MdmX complex disruptors, retested hits, confirmation, luminescence, single concentration; AID 489028, 2010; shares compounds with Mdm2 MdmX PPI; inhibition, % at 8 µM; 10,000 compounds, 55% hits; Mdm2-MdmX binding, luminescent assay; in the data active = inhibition above about 40%
Full FLuc ctr: full-length luciferase signal inhibition, confirmation, counter-screen for Mdm2/MdmX interaction inhibitor project, cell-based, single concentration, SaOS-2; shares compounds with Mdm2 MdmX PPI; SaOS-2 full-length luciferase counterscreen, luminescence; inhibition, % at 8 µM; 6,200 compounds, 77% hits;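 active = mean inhibition at 8 µM reaching about 37%, which flags the compound as non-specific, limit read from the data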;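 note: p53-null SaOS-2 cells with luciferase driven by a doxycycline-inducible promoter; compound on cells about two nights before reading with doxycycline added after day one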
Large screens that a line does not name were inactive (follow-up assays come after a bar, where shown). The list is not random: actives were taken first. Their share in the collection is about 4.5%.

Cc1cccc(-c2cc3nc4c(c(N5CCC6(CC5)OCCO6)n3n2)CCCC4)c1	none
Cc1ccc2oc(/N=C(\N)NC(=O)C3CC3)nc2c1	none | 697 NFkB conf inactive
Cc1cc(OCC(=O)Nc2ccc(CN3CCOCC3)cc2)c2c(C)c(C)c(=O)oc2c1	697 NFkB inh 38.4, Mdm2 MdmX PPI 57.6 | 697 NFkB conf inactive | Mdm2 MdmX conf inactive
CC1=CC(C)(C)Nc2ccc(OC(=O)CN3C(=O)c4ccccc4C3=O)cc21	697 NFkB inh 59, Mdm2 MdmX PPI 97 | 697 NFkB conf 39 | Mdm2 MdmX conf inactive | Full FLuc ctr inactive
Cc1[nH]c2ccccc2c1/C=N/Nc1nc(Nc2ccc(F)cc2)nc(N2CCOCC2)n1	697 NFkB inh 48, Mdm2 MdmX PPI 87 | 697 NFkB conf 60 | Mdm2 MdmX conf inactive | Full FLuc ctr 101
CCOC(=O)N1CCN(C(=O)c2ccc(Cn3c(=S)[nH]c4cc(OCC)c(OCC)cc4c3=O)cc2)CC1	697 NFkB inh 37, Mdm2 MdmX PPI 54 | 697 NFkB conf inactive | Mdm2 MdmX conf inactive
COc1cnc(-c2ccccn2)nc1Sc1c(Cl)cccc1Cl	none
COc1ccc(C2CC(=O)N(CC(=O)NCC3CCCO3)c3ccccc3S2)cc1OC (stereo not drawn)	none
COc1ccc(NC(=O)CN(C)Cc2cccs2)cc1Cl	none
Cc1ccc(CSCC(=O)Nc2ccccc2C(=O)O)cc1	Mdm2 MdmX PPI 51.5 | 697 NFkB conf inactive | Mdm2 MdmX conf inactive
Cc1ccc(OCC(=O)NCc2ccc3c(c2)OCO3)c([N+](=O)[O-])n1	none
O=C(Oc1cccc(/C=N/Nc2nc(Nc3ccccc3)nc(N3CCOCC3)n2)c1)c1ccco1	697 NFkB inh 43, Mdm2 MdmX PPI 58 | 697 NFkB conf 49 | Mdm2 MdmX conf 49 | Full FLuc ctr 118
CCN1C(=O)[C@@H]2Cc3c([nH]c4ccccc34)C(c3ccc(OC)cc3)N2C1=S (stereo partly drawn)	Mdm2 MdmX PPI 73.1 | 697 NFkB conf inactive | Mdm2 MdmX conf 58.0 | Full FLuc ctr 57.5
Cc1cccc(/C(N)=N/OC(=O)c2ccc3c(c2)OCO3)c1	none | 697 NFkB conf inactive
O=c1cnn([C@@H]2O[C@H](CO)[C@@H](O)[C@H]2O)c(=O)[nH]1	none | 697 NFkB conf inactive
O=C(CCCN1C(=O)/C(=C/c2ccccc2Cl)SC1=S)Nc1cccnc1	697 NFkB inh 83, Mdm2 MdmX PPI 87 | 697 NFkB conf 61 | Mdm2 MdmX conf 73 | Full FLuc ctr inactive
CC1=NN(C(=O)c2ccccc2F)C(O)(c2ccc(Cl)cc2)C1 (stereo not drawn)	none
C/C(N)=C(/C#N)C(=O)COC(=O)c1cc(C)n(-c2ccc(F)cc2)c1C	Mdm2 MdmX PPI 79.8 | 697 NFkB conf inactive | Mdm2 MdmX conf inactive
Cc1ccc(N/C=C/C(=O)c2ccc(C)cc2)cc1	none
C#CCn1c(S(=O)(=O)Cc2ccc(C)cc2)nc(-c2ccccc2)c1-c1ccccc1	Mdm2 MdmX PPI 95 | 697 NFkB conf inactive | Mdm2 MdmX conf 81 | Full FLuc ctr 55

From PubChem BioAssay
